Our source for the outcome and AC50 values is PubChem BioAssay (EPA / NIEHS).

Several values for one entry are separate records, joined by “and”; a condition that tells them apart may be missing. Identical values can stand only once. Inconclusive results are not listed. A structure can be active in one record and inactive in another. Activity calls are given as the source filed them. How the source made its calls: active means hit-call score of the fitted dose curve at least 0.9, where 1 is the maximum; inconclusive means response in the unintended direction; inactive means score below 0.9.

The nature of assay [1]: ATG_XTT_Cytotoxicity: Cytotoxicity Assessment in the Attagene TRANS-FACTORIAL HepG2 Assay (AID 2283584).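 On AC50: cells exposed to compound for 24 h before reading; active means loss of viability signal versus DMSO baseline.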 The method in brief:
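XTT readout of cell number in transfected HepG2 cells, 24 h post-dosing; DMSO serves as negative control and baseline, with activity taken as loss of viability signal.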

A short description of assay [2]: TOX21_p53_BLA_p2_viability: Viability Assessment in the Tox21 HCT-116 p53 Agonism Beta-lactamase Assay, Phase 2 (AID 2283591).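 Further: actives lower the ATP signal meaning cytotoxicity.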 The method, boiled down: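 HCT116 p53-bla cells, 4000/well, dosed after 5 h plating (217-fold dilution of DMSO stocks) and incubated 16 h at 37C. Viability taken as cellular ATP by CellTiter-Glo luminescence after 30 min RT; signal loss marks cytotoxicity.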

Assay [3] concerns the target Cellular tumor antigen p53 (Homo sapiens) (UniProt P04637). Nature of the assay: TOX21_p53_BLA_p2_ratio: Tox21 HCT-116 p53 Agonism Beta-lactamase Assay, Ratio, Phase 2 (AID 2283592). The method, boiled down: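 Readout: blue/green (460/530 nm) FRET emission ratio after 2 h CCF4-AM loading at room temperature, excitation 405 nm. HCT116 p53 bla cells, 16 h compound exposure at 37C, 5% CO2; agonist direction fitted against DMSO baseline.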

Assay [4] is described as follows: TOX21_p53_BLA_p3_viability: Viability Assessment in the Tox21 HCT-116 p53 Agonism Beta-lactamase Assay, Phase 3 (AID 2283593).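 Further: cells exposed to compound for 16 h before reading.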 The method, boiled down: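 HCT116 cells, 4000/well, dosed 5 h after plating by pin transfer (217-fold dilution from DMSO stock) and incubated 16 h at 37C, 5% CO2. Viability read as ATP luminescence with CellTiter-Glo after 30 min at room temperature.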

Assay [5] addresses Cellular tumor antigen p53 (Homo sapiens) (UniProt P04637). Kind of assay: TOX21_p53_BLA_p3_ratio: Tox21 HCT-116 p53 Agonism Beta-lactamase Assay, Ratio, Phase 3 (AID 2283596). The method, boiled down: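 Cells were seeded at 4000/well, rested 5 h at 37C, then dosed with DMSO compound solutions (217-fold dilution) for 16 h. CCF4-AM substrate was loaded for 2 h at room temperature, and the 460/530 nm emission ratio was fitted for gain of signal versus DMSO.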

The nature of assay [6]: TOX21_p53_BLA_p4_viability: Viability Assessment in the Tox21 HCT-116 p53 Agonism Beta-lactamase Assay, Phase 4 (AID 2283597).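 Further: hits lower the luminescence signal meaning cytotoxicity.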 The method, boiled down:
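ATP content by CellTiter-Glo luminescence, 30 min RT, read after the beta-lactamase ratio step. Cells: HCT116, 4000/well, compound added after 5 h, exposure 16 h at 37C. Signal loss = reduced viability.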

For assay [7], the target named is Cellular tumor antigen p53 (Homo sapiens) (UniProt P04637). Nature of the assay: TOX21_p53_BLA_p5_ratio: Tox21 HCT-116 p53 Agonism Beta-lactamase Assay, Ratio, Phase 5 (AID 2283599). The method, boiled down: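 HCT-116 p53-bla cells (4000/well) plated 5 h, dosed with compound (217-fold DMSO dilution) for 16 h at 37 C; CCF4-AM substrate 2 h at room temperature. Activity is the 460/530 nm emission ratio (405 nm excitation), fitted in gain-of-signal direction versus DMSO.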
Cellular tumor antigen p53 (Homo sapiens), sequence (P04637 whole entry, looked up): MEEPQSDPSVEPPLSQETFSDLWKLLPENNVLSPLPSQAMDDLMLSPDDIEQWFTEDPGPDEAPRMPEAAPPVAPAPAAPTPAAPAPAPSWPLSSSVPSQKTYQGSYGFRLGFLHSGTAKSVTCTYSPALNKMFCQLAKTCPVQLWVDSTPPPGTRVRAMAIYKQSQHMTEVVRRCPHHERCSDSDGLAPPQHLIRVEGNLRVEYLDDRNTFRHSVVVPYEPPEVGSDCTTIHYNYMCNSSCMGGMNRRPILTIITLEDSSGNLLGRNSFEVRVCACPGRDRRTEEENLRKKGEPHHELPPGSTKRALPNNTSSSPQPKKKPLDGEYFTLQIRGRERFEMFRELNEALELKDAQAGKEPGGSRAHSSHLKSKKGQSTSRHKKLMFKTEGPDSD

Assay [8] in a line: TOX21_p53_BLA_p5_viability: Viability Assessment in the Tox21 HCT-116 p53 Agonism Beta-lactamase Assay, Phase 5 (AID 2283600). The method in brief: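 ATP luminescence (CellTiter-Glo, 30 min, RT) served as the viability read-out, with loss of signal indicating cytotoxicity. Compounds in DMSO were pinned at a 217-fold dilution onto 4000 cells/well and incubated 16 h, 37C.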
For assay [9], the target named is Cellular tumor antigen p53 (Homo sapiens) (UniProt P04637). Kind of assay: TOX21_p53_BLA_p4_ratio: Tox21 HCT-116 p53 Agonism Beta-lactamase Assay, Ratio, Phase 4 (AID 2283601). The method, boiled down:
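HCT-116 p53 beta-lactamase reporter cells (4000/well) preincubated 5 h, then compound (217-fold dilution of DMSO stock) for 16 h at 37C. CCF4-AM substrate added 2 h at room temperature; 460/530 nm emission ratio fitted upward versus DMSO.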

For the molecule `CC(C)(c1ccccc1)c1ccc(Nc2ccc(C(C)(C)c3ccccc3)cc2)cc1`, the call in assay [1], in [2], in [3], in assay [4], in [5] and in assay [6] was inactive. Besides, the result in assay [7], in assay [8] and in [9] was inactive.
`CCCCNS(=O)(=O)c1ccccc1`: the call in assay [1], in [2], in assay [3], in assay [4], in assay [5] and in assay [6] was inactive. Also, the outcome in [7], in [8] and in [9] was inactive.
Regarding `CCCCCCCOC(=O)c1ccc(O)cc1`, the result in assay [1], in [2], in assay [4], in assay [5], in assay [6] and in assay [7] was inactive. Moreover, the molecule was called inactive in assay [8] and in assay [9]. In addition, the AC50 in assay [2] is 44.8 µM (active); in assay [3], 58.9 µM (active) and 86.4 µM (active); in [4], 44.2 µM (active); in assay [5] it was 74.5 µM (active); in assay [6], 51.3 µM (active); in assay [7], 74.3 µM (active). The AC50 in assay [9] is 68.3 µM (active).
On to `O=C(Nc1ccccc1)c1cc(Cl)ccc1O`, for which the outcome in assay [1], in assay [4], in [8] and in assay [9] was inactive. The AC50 in assay [2] was 12.9 µM (active); in assay [3] it was 3.55 µM (active); in assay [5], 4.05 µM (active); in [6] it was 12.6 µM (active); in assay [7] it was 13.7 µM (active).
With `CCCCCCCCCCCCc1ccc(O)cc1`, the AC50 in assay [1] was 50.4 µM (active); in assay [3], 65.5 µM (active); in [4], 39.9 µM (active); in assay [6] it was 16.3 µM (active); in assay [7] it was 52.1 µM (active); in assay [8], 24 µM (active). Also, the AC50 in [9] was 28.3 µM (active). For the same molecule, the result in assay [1] was inactive.
Regarding `COc1ccc(-c2coc3cc(O)cc(O)c3c2=O)cc1`, the molecule was classed as inactive in assay [1], in assay [2], in assay [4], in assay [6], in assay [7] and in assay [8]. Besides, the outcome in assay [9] was inactive. The AC50 is 68.5 µM (active) in [2]; 71.6 µM (active) and 72 µM (active) in assay [3].
For `C=CC(=O)OCCCCCCOC(=O)C=C`, the call in assay [1], in [2], in [4], in assay [6], in assay [8] and in [9] was inactive. The AC50 is 69.1 µM (active) and 66.7 µM (active) in [3]; 54.4 µM (active) and 63.2 µM (active) in assay [5]; 42.4 µM (active) and 63.2 µM (active) in assay [7].
Take `N#CC1(N)CCCCC1`: the molecule was called inactive in assay [1], in assay [2], in assay [3], in [4], in [5] and in assay [6]. For the same molecule, the result in assay [7], in assay [8] and in [9] was inactive.
Take `CCCCC/C=C\C/C=C\CCCCCCCC(=O)O`: the outcome in assay [1], in assay [2], in assay [3], in assay [4], in assay [5] and in [6] was inactive. Moreover, the outcome in assay [7], in assay [8] and in assay [9] was inactive. For the same molecule, the AC50 is 41.5 µM (active) in assay [2]; 72.9 µM (active) in assay [3]; 47.2 µM (active) in [4]; 72 µM (active) in assay [5]; 86.3 µM (active) in assay [7]; 80.5 µM (active) in [8].
